Experimental data taken from ChEMBL document CHEMBL1961873, “Compounds: GSK PKIS; Assays: Nanosyn kinase panel” (2012).
Where “and” joins values, the source holds several entries; their conditions need not be identical. Equal entries are not always repeated.

Assays:
[1] = target: T1, Ephrin type-B receptor 2 (Homo sapiens) (UniProt P29323); details: at 1 µM
T1 sequence (whole entry): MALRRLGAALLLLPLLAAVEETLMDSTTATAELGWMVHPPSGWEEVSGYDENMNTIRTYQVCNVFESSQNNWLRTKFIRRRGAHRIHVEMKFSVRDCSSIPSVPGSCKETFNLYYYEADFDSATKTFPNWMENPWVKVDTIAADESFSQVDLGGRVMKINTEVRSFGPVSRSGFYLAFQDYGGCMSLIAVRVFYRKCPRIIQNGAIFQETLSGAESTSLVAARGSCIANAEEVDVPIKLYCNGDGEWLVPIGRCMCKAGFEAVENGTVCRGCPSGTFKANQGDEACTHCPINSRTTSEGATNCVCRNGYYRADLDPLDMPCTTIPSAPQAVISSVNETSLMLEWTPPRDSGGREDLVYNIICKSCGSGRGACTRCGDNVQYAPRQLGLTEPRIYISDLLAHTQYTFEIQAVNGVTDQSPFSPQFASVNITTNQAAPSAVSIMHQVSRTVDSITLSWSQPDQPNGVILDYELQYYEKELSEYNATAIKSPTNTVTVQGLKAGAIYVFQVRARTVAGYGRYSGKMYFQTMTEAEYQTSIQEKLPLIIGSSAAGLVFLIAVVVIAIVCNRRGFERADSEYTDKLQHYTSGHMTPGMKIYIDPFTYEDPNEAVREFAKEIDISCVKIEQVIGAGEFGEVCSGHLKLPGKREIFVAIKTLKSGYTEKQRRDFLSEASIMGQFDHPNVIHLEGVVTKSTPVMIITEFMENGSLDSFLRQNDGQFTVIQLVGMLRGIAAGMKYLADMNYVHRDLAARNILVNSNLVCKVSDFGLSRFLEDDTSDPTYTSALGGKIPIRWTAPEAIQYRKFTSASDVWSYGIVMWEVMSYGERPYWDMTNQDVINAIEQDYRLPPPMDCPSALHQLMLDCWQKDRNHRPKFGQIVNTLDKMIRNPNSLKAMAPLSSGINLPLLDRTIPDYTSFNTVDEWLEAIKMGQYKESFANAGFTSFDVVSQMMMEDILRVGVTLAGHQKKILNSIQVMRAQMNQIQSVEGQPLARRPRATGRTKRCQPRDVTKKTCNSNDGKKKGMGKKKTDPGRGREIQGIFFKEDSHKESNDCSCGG

[2] = target: T2, Ephrin type-B receptor 3 (Homo sapiens) (UniProt P54753); details: at 0.1 µM
T2 sequence (whole entry): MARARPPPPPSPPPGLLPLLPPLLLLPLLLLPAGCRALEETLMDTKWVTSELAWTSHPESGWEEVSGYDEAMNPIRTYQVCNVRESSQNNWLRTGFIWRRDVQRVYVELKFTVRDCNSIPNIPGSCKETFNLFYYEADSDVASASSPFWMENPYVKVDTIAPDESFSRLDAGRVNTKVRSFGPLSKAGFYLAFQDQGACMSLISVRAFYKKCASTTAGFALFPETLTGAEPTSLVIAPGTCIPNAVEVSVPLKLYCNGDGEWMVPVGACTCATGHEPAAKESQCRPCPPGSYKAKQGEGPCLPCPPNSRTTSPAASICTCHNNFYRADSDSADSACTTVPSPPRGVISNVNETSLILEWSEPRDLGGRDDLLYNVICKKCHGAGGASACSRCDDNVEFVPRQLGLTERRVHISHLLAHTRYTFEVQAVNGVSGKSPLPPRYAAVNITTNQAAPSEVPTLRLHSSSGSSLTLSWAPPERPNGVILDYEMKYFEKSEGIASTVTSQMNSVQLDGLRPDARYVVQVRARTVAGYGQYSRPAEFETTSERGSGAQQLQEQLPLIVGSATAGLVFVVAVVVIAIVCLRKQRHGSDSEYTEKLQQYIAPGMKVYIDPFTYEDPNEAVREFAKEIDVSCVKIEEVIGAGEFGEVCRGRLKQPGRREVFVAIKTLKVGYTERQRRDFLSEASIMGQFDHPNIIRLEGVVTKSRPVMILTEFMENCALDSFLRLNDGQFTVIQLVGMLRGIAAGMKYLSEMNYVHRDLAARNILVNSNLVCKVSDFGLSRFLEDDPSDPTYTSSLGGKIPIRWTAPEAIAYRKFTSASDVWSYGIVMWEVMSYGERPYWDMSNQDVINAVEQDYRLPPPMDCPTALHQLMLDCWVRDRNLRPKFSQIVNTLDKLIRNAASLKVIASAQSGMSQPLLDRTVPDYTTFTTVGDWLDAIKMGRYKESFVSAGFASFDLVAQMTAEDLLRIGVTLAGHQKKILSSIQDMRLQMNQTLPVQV

[3] = target: T2, Ephrin type-B receptor 3 (Homo sapiens); details: at 1 µM
[4] = target: T3, Ephrin type-B receptor 4 (Homo sapiens) (UniProt P54760); details: at 0.1 µM
T3 sequence (whole entry): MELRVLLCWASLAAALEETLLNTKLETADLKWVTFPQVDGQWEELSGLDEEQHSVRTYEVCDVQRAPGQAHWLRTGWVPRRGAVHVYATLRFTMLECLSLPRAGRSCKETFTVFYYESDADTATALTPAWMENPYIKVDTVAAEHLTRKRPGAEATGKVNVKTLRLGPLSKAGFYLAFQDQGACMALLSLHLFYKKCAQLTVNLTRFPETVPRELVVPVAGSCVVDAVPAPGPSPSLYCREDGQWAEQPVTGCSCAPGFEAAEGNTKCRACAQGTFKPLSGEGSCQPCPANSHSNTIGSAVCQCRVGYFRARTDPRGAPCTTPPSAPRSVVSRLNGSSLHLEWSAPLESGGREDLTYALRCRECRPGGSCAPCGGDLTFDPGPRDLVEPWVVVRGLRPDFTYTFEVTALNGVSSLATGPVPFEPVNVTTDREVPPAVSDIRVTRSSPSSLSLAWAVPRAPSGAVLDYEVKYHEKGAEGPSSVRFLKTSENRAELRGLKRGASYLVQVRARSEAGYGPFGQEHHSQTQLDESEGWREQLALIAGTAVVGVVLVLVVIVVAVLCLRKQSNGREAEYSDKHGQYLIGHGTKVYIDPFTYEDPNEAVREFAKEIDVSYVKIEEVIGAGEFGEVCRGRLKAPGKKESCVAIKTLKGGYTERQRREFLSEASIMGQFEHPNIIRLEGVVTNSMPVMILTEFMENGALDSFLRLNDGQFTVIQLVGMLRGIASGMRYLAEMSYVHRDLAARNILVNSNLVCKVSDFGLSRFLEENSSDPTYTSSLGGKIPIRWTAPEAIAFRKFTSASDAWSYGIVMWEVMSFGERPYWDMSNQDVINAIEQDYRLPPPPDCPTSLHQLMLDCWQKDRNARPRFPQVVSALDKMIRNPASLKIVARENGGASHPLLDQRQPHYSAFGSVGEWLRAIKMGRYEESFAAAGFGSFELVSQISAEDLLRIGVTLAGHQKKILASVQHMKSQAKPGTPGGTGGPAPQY

[5] = target: T3, Ephrin type-B receptor 4 (Homo sapiens); details: at 1 µM
[6] = target: Receptor tyrosine-protein kinase erbB-2 (Homo sapiens) (UniProt P04626); details: at 0.1 µM
Receptor tyrosine-protein kinase erbB-2 (Homo sapiens), sequence (P04626 whole entry): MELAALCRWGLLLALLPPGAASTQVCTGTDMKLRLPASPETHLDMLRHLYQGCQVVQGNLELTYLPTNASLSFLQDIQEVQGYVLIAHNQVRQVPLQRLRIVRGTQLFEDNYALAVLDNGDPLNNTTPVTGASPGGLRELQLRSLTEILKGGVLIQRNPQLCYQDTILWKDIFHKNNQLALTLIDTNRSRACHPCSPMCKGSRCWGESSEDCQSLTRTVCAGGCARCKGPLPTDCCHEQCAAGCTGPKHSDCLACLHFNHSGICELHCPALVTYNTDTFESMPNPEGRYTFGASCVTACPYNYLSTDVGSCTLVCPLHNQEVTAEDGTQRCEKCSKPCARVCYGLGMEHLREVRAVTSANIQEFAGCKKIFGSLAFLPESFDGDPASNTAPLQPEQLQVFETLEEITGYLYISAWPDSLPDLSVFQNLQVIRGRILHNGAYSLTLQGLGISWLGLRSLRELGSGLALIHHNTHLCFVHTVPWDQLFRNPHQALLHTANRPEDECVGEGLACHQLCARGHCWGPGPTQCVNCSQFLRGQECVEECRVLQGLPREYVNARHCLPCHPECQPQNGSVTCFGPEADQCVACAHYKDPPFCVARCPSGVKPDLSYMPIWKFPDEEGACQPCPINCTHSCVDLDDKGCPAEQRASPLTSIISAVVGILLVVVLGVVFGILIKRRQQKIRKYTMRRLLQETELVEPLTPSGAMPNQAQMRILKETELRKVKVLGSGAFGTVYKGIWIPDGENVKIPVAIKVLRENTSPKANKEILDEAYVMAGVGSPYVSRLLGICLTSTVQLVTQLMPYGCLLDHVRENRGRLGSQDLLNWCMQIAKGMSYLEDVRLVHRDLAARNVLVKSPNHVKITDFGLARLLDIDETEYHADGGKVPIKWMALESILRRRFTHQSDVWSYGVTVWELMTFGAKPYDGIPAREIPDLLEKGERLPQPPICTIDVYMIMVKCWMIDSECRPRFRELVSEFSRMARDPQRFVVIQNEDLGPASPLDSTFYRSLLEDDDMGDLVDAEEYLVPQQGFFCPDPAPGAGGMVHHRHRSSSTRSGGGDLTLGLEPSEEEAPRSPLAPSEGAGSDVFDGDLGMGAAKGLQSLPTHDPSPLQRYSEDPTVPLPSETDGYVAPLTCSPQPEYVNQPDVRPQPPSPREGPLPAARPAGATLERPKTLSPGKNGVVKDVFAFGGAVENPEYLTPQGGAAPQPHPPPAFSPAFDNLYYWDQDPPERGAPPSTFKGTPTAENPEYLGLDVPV

[7] = target: Receptor tyrosine-protein kinase erbB-2 (Homo sapiens) (UniProt P04626); details: at 1 µM
[8] = target: Receptor tyrosine-protein kinase erbB-4 (Homo sapiens) (UniProt Q15303); details: at 0.1 µM
Receptor tyrosine-protein kinase erbB-4 (Homo sapiens), sequence (Q15303 whole entry): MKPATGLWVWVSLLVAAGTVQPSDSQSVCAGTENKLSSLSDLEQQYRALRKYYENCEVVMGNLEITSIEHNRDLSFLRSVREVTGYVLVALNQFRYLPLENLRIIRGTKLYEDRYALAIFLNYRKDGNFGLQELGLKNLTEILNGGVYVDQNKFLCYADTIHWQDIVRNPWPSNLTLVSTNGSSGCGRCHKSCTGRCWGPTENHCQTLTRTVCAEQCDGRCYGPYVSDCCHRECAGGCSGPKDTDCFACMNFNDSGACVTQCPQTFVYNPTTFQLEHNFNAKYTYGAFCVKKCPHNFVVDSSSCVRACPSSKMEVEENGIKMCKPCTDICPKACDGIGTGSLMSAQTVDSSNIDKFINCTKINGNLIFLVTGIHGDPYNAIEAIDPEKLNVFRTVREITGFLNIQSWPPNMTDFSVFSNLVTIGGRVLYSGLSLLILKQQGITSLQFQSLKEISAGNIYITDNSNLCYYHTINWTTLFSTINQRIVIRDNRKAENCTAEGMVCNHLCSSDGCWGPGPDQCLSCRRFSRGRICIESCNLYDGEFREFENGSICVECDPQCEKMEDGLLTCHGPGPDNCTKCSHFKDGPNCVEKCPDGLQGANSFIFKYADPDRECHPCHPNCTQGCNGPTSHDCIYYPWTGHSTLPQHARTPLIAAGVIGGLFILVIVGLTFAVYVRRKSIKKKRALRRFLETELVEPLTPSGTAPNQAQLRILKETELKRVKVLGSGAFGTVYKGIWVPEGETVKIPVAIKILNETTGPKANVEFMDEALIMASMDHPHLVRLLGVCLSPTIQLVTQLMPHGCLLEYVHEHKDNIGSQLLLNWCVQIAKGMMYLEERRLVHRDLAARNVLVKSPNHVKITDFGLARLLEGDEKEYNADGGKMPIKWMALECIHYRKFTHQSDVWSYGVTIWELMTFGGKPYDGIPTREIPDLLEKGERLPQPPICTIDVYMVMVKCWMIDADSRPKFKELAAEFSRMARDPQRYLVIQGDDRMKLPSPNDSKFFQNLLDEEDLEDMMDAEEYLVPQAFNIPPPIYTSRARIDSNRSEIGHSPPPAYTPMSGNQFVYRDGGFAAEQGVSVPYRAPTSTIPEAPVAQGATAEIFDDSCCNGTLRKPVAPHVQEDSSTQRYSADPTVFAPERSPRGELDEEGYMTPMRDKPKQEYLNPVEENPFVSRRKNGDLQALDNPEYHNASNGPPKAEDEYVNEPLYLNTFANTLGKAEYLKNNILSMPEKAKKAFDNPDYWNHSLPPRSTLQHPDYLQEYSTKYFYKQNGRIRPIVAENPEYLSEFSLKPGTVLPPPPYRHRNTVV

[9] = target: Receptor tyrosine-protein kinase erbB-4 (Homo sapiens) (UniProt Q15303); details: at 1 µM
[10] = target: Tyrosine-protein kinase Fer (Homo sapiens) (UniProt P16591); details: at 0.1 µM;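 note: reported figures are averaged percent inhibition of FER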
Tyrosine-protein kinase Fer (Homo sapiens), sequence (P16591 whole entry, looked up): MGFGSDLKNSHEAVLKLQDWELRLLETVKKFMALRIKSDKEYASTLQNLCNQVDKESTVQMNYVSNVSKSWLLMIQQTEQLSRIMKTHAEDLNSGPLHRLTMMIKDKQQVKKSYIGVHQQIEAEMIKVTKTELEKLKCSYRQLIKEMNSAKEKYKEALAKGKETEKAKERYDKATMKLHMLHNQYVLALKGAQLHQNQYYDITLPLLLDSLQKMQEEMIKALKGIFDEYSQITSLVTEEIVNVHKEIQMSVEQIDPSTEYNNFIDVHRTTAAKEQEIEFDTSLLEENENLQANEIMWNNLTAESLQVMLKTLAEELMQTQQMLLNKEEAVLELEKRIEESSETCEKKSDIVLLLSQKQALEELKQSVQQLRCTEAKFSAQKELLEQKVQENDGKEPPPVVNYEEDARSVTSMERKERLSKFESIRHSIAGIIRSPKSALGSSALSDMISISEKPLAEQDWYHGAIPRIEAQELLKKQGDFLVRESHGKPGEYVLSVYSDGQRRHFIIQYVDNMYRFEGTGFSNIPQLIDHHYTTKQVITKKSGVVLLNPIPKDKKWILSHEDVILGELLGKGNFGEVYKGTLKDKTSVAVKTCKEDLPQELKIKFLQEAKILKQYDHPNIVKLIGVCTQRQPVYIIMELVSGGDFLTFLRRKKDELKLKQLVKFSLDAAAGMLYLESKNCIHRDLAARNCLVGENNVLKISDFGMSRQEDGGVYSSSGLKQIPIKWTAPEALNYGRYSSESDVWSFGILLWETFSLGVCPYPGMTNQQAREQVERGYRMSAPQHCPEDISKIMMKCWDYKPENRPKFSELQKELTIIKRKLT

| SMILES | inhibition [1] | inhibition [2] | inhibition [3] | inhibition [4] | inhibition [5] | inhibition [6] | inhibition [7] | inhibition [8] | inhibition [9] | inhibition [10] |
| --- | --- | --- | --- | --- | --- | --- | --- | --- | --- | --- |
| CCS(=O)(=O)c1ccc(OC)c(Nc2ncc(-c3cccc(F)c3)o2)c1 | 45.9% | 3.05% | 6.76% | 5.59% | 31.7% | 38.7% | 5.62% | 9.46% | 17.8% | 2.32% |
| Cn1c(-c2nonc2N)nc2cnccc21 | 3.92% | 3.54% | 4.62% | 2.84% | 2% | 4.78% | 3.42% | 14.9% | 17.3% | 3.92% |
| CS(=O)(=O)Nc1ccc(-c2cc(-c3ccccc3)cc(C(N)=O)c2N)cc1 | 5.3% | 0.56% | 2.36% | 0.54% | 0.87% | 1.08% | 6.84% | 4.73% | 11.9% | -2.85% |
| CCn1c(-c2nonc2N)nc2cncc(C(=O)NCCNC)c21 | 7.7% | 3.02% | 3.19% | -0.07% | 0.78% | 5.03% | 3.74% | 10.7% | 12.2% | 4.13% |
| CN(C)CCNC(=O)Nc1ccc(N(C)c2ccnc(Nc3ccc(CS(C)(=O)=O)cc3)n2)cc1 | 15.1% | 5.05% | 1.99% | 2.45% | 3.65% | 0.75% | -0.72% | 8.93% | 9.37% | 4.17% |
| CS(=O)(=O)CCNCc1ccoc1-c1ccc2ncnc(Nc3ccc(OCc4ccccc4)cc3)c2c1 | 7.96% | 3.15% | 2.98% | 0.88% | 1.51% | 3.25% | 50.9% | 32.3% | 79.9% | -0.1% |
| COc1ccc2ncn(-c3cc(O[C@H](C)c4ccccc4C(F)(F)F)c(C(N)=O)s3)c2c1 | 1.95% | 1.32% | 0.52% | -1.21% | 1.77% | -0.36% | -1.72% | 1.06% | 3.12% | 1.06% |
| CN1CCC(C(=O)Nc2n[nH]c3nc(-c4ccc(O)cc4)c(Br)cc23)CC1 | 8.11% and 8.66% | 1.14% and 1.43% | 1.83% and 4.59% | -1.77% and 1.07% | -1.46% and 4.54% | 6.86% and 3.66% | 7.03% and 4.93% | 6.26% and 5.04% | 8.49% and 8.92% | 4.47% and -1.58% |
